# The panel holds about 83,000 compounds, 20% with a hit somewhere; the sample as a whole holds those more often.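 Testing used 96-well plates and a 48-hour single-concentration exposure. Example: -40 means 40% of the starting cells died.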 Values without a mark were called inactive. Active and inactive are the calls of the source. Rule for the calls: active = growth percent below 10; inactive = the rest.
# Tested on: HL-60(TB) leukemia
# Assay: NCI-60 one-dose screen, 48 h (100 = growth as untreated, 0 = no growth, -100 = all killed)
# Details: 10 µM unless noted
row,SMILES,growth
1,CCCCNC1(C#N)CCN(Cc2ccccc2)CC1,153%
2,C[n+]1ccccc1/C=C/c1ccc2cccc(O)c2n1,79.2%
3,COc1ccc(C(=O)c2nccc3cc(OC)c(OC)cc23)cc1OC,102%
4,CCN(CCO)CCCOc1ccc2c(Nc3cc(CC(=O)Nc4cccc(F)c4)[nH]n3)ncnc2c1,-2.32% (active)
5,C=C1C(=O)O[C@H]2[C@H]1CC/C(COC(=O)/C=C\C(=O)NCc1ccc(Cn3c(=O)sn(-c4ccc(C#N)cc4)c3=O)cc1)=C\CC[C@@]1(C)O[C@@H]21,-40.3% (active)
6,COC(=O)c1nc(-c2ccc(C)cc2)oc1Sc1ccc(C)cc1,91.4%
7,COc1ccc2nc(N/N=C(\C)c3ccccn3)cc(C)c2c1,-64.7% (active)
8,CCCCCCCCCCCCCCCCCCOP(=O)(O)O,102%
9,O=C1c2cccc3cccc(c23)C(=O)N1C/C=C/c1ccc2c3c(cccc13)C(=O)N(CCO)C2=O,94.2%
10,CCC(=O)NC(O)C(Cl)(Cl)C(C)Cl (stereo unspecified),119%
11,Cc1ccc(N)cc1F,120%
12,COc1ccc(NC(=O)Cc2nc3nc4sc(C)c(C)c4c(=O)n3[nH]2)cc1,109%
13,COc1ccc2nc(NC(=O)c3cc(-c4ccc(F)cc4)n4nc(-c5ccccc5)cc4n3)sc2c1,98.7%
14,CCCCCCCCCCCCCCCC(=O)OC1[C@@H](OC(=O)CCCCCCCCCCCCCCC)[C@@H](C(=O)N[C@@H](CCCCN)C(=O)OC)O[C@H]1n1cnc2c(=O)[nH]c(NC(=O)C(C)C)nc21 (stereo partly specified),98.3%
15,Cn1c(=O)c2[nH]c(=S)n(Cc3ccccc3)c2n(C)c1=O,101%
16,CNC(=O)c1cc(Oc2ccc3c(c2)sc2nc(-c4ccc(NC(C)=O)cc4)cn23)ccn1,44.2%
17,COc1cccc(/C=N/NC(=S)NC2CC3CCC2C3)c1O (stereo unspecified),71.3%
18,CN1CCN(C)c2cncc(Br)c2C1=O,96.4%
19,O=NN(C(=O)NC1CCC(C(=O)O)CC1)C1CCC(C(=O)O)CC1 (stereo unspecified),112%
20,COCc1cnccc1NC1CCCCCC1,86.2%
21,CCNC(=O)Oc1ccc(/C(=C(\C)c2ccccc2)c2ccc(OCCN3CCCCC3)cc2)cc1,45.5%
22,COc1ccc2c(c1)c(-c1ccc(-c3cn(C)c4ccc(OC)cc34)o1)cn2C,-23% (active)
23,O=C(Nc1ccccc1Cl)Oc1ccc2ccccc2c1,72.3%
24,CCCN(CCC)C(=O)[C@H](CC)[C@@H]1CC[C@@H](C)[C@@H]([C@H](C)[C@@H](O)[C@@H](C)C(=O)[C@H](CC)C2O[C@]3(C=C[C@@H](O)[C@]4(CC[C@@](C)([C@H]5CC[C@](O)(CC)[C@H](C)O5)O4)O3)[C@H](C)C[C@@H]2C)O1 (stereo partly specified),-47.7% (active)
25,CCN1CCN(CC(=O)Nc2nc3ccc(NCc4ccc(F)cc4)cc3s2)CC1,96.4%
26,CC[C@@H](C)/C=C(C)/C=C/C(=O)c1c(O)c(-c2ccc(O)cc2)cn(OC2CC(=O)CCC(C)OC(=O)CC2O)c1=O (stereo partly specified),-10.1% (active)

# From PubChem BioAssay (NCI)
